Test [1] can be described thus: qHTS assay for small molecules that induce genotoxicity in human embryonic kidney cells expressing luciferase-tagged ATAD5 (AID 651632). Note: nearly all actives have a fitted effect of over 15% in size. Note: potency is the fitted concentration of half-maximal effect. The essentials:
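DMSO vehicle served as the control. HEK293T reporter cells, 16 hr at 37C, then 30 min Amplite at room temperature; ATAD5 induction is measured as luciferase activity.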
(Quantitative high-throughput screening tests each substance at several concentrations.)

The nature of test [2]: qHTS assay for small molecule agonists of the p53 signaling pathway - cell viability (AID 651633; calls by dose curve; note: nearly all actives have a fitted effect of over 30% in size; note: potency is the fitted concentration of half-maximal effect). An outline of the steps: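 p53RE-bla cells, seeded at 4,000 per well and rested 5 h at 37 C/5% CO2, received compounds in DMSO for 16 h at 37 C. CellTiter-Glo was then added, and luminescence was read after 30 min at room temperature to gauge cytotoxicity.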
Test [3] is described as follows: qHTS assay for small molecule disruptors of the mitochondrial membrane potential - cell viability (AID 720634; calls by dose curve; note: nearly all actives have a fitted effect of over 20% in size; note: potency is the fitted concentration of half-maximal effect). An outline of the steps: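 Viability of HepG2 cells is scored from ATP content by luminescence; cells are exposed to compound for 1 hr at 37 C and 5% CO2, then dosed with m-MPI dye before the CellTiter-Glo reagent.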
The nature of test [4]: qHTS assay to test for compound auto fluorescence at 535 nm (green) in HepG2 cells (AID 720675).
Test [5] is described as follows: qHTS assay to test for compound auto fluorescence at 460 nm (blue) in HEK293 cells (AID 720678). An outline of the steps: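 Triamterene serves as the blue fluorophore standard. Compound signal at 405/460 nm is read in HEK293 wells (2,000 cells, 10% dialyzed FBS) after overnight treatment at 37C.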
Test [6] can be described thus: qHTS assay to test for compound auto fluorescence at 590 nm (red) in HEK293 cells (AID 720679). An outline of the steps:
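We plated HEK293 cells in 10% dialyzed FBS medium, let them adhere for 4-5 hr, then added 23 nL compound. Overnight at 37C and 5% CO2 preceded fluorescence measurement at 540/590nm.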

Test [7] is described as follows: qHTS assay for small molecule disruptors of the mitochondrial membrane potential (AID 720635). Note: potency is the fitted concentration of half-maximal effect. An outline of the steps: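 HepG2 cells (2,000/well) attached overnight at 37C, then took compound for 1 hr at 37C, 5% CO2. Mito-MPS dye was added for 30 min; fluorescence was read at 490/535 nm (monomers) and 540/590 nm (aggregates).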
Test [8] is described as follows: qHTS assay to test for compound auto fluorescence at 590 nm (red) in HepG2 cells (AID 720674). An outline of the steps:
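Compound auto-fluorescence is scored relative to Rose Bengal sodium, measured at 540/590 nm in live HepG2 cultures after 1 hr compound contact (37 C, 5% CO2).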

The nature of test [9]: qHTS assay for small molecules that induce genotoxicity in human embryonic kidney cells expressing luciferase-tagged ATAD5 - cell viability (AID 651634; calls by dose curve; note: nearly all actives have a fitted effect of over 25% in size; note: potency is the fitted concentration of half-maximal effect). An outline of the steps: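 Here HEK293T cells with the ATAD5 luciferase reporter are incubated with test compounds for 15.5 hr, and cytotoxicity is then gauged by measuring protease activity in live cells using fluorescence.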

33 compounds from PubChem BioAssay (Tox21) can be followed below.

A number with no mark means an inactive call. Inconclusive results are not listed. Active and inactive are the calls of the source. Unless noted, calls come from the whole dose curve; as a rule, active = well fitted curve in the direction sought with a large enough effect in the repeat runs; inconclusive = weak or mixed curves; inactive = no such curve, though single readings can be large; an effect the other way counts as inactive or inconclusive.
% is set by controls: 0 for no effect and ±100 for the full control effect.

`CCN(CC)CCOC(=O)C(Cc1cccc2ccccc12)CC1CCCO1` (stereo unspecified): the Potency result in test [1], in test [2] and in test [3] was “inactive” in each case. Besides, the fluorescence, % of fluorescein control in test [4] is 0.0388% [at 18.6 µM]. Moreover, the fluorescence, % of triamterene in [5] is 0.0425% [at 18.6 µM]. Further, in test [6], the fluorescence, % of fluorescent control was 0.195% [at 18.6 µM].
On to `C=C1C(=C/C=C2\CCC[C@]3(C)[C@@H]([C@H](C)/C=C/[C@@H](O)C4CC4)CC[C@@H]23)C[C@@H](O)C[C@@H]1O`, for which the Potency entry in test [1], in test [3], in test [8], in test [4] and in test [6] was “inactive” in each case. Moreover, the values for the Potency in test [2] and in test [7] were 26.6 µM (active) and 22.1 µM (active), respectively. In addition, in test [5], the compound was called inactive.
Turning to `CCC(Cl)CCC(Cl)C(Cl)CC(Cl)C(Cl)C(Cl)CCl` (stereo unspecified), the Potency entry in test [1], in test [2], in [9], in test [3], in [4] and in [6] was “inactive” each time. Also, the compound was called inactive in test [5].
Consider `O=C(O)C1(C(=O)Nc2ccc(Cl)cc2Cl)CC1`, for which the values for the Potency in [1] and in test [7] were 1.93 µM (active) and 8.63 µM (active), respectively. The Potency entry in [2], in test [9], in test [4] and in test [6] was “inactive” in each case. In addition, the call in [5] was inactive.
For `CCC(CC)Nc1ccc(C)c(C)c1`, the Potency entry in test [1], in test [2], in test [9], in test [8], in [4] and in [6] was “inactive” each time. Also, the compound was classed as inactive in test [5].
Turning to `OC(CN1CCC(Cc2ccc(F)cc2)CC1)c1ccc(Cl)cc1` (stereo unspecified), the Potency entry in test [1], in test [2], in test [9], in [3], in test [4] and in test [6] was “inactive” in each case. The compound was classed as inactive in [5].
For the compound `CC(C)Nc1ccc(NC(C)C)c2c1C(=O)c1ccccc1C2=O`, the Potency result in [1], in [2], in test [8], in test [4] and in [6] was “inactive” in each case. Also, in test [7], the Potency is 11.3 µM (active). The result in test [5] was inactive.
Turning to `CN1CCC(=C2c3ccccc3Sc3ccccc32)CC1`, the Potency result in test [1], in [3], in test [8], in test [4] and in [6] was “inactive” throughout. The Potency in [2] is 29.8 µM (active). Besides, in test [5], the result was inactive.
Consider `CCCOC(C(=O)OC1CCN(C)CC1)(c1ccccc1)c1ccccc1`, for which the Potency entry in test [1], in test [2], in test [3] and in test [6] was “inactive” in each case. Besides, the compound was called inactive in test [5].
For the compound `OCCN1CCN(CCCN2c3ccccc3C=Cc3ccccc32)CC1`, the Potency result in test [1], in test [2], in test [8], in test [4] and in test [6] was “inactive” throughout. Also, the outcome in test [5] was inactive.
With `Brc1c2ccccc2cc2ccccc12`, the Potency entry in test [1], in test [9], in test [8], in test [4] and in [6] was “inactive” each time. In addition, the Potency is 55 µM (active) in test [3] and 30.9 µM (active) in test [7]. For the same compound, the compound was classed as inactive in [5].
Regarding `CO[C@@H]1[C@H](OC(=O)/C=C/C=C/C=C/C=C/C(=O)O)CC[C@]2(CO2)[C@H]1[C@@]1(C)O[C@@H]1CC=C(C)C`, the Potency entry in test [1], in test [2], in test [9], in test [3] and in test [6] was “inactive” in each case. For the same compound, the compound was classed as inactive in test [5].
In the case of `COc1ccc(C(=O)Nc2nc3ccccc3c(NCc3ccccc3)c2C#N)cc1`, the Potency entry in test [1], in [2], in test [9], in [8], in test [4] and in [6] was “inactive” each time. For the same compound, the Potency in [7] is 5.45 µM (active). The result in test [5] was inactive.
`CC[N+](C)(CC)CCOC(=O)C(O)(c1ccccc1)C1CCCCC1` (stereo unspecified): the Potency result in test [1], in [2], in [9], in test [7], in test [8] and in test [4] was “inactive” in each case. The Potency entry in test [6] was “inactive”. For the same compound, the compound was classed as inactive in [5].
With `COc1ccnc(CS(=O)c2nc3ccc(OC(F)F)cc3[nH]2)c1OC` (stereo unspecified), the Potency result in [1], in test [2], in test [9], in test [8], in test [4] and in [6] was “inactive” each time. In addition, the result in test [5] was inactive.
As for `CCOc1ccc(N=Nc2ccc(/C=C/c3ccc(N=Nc4ccc(OCC)cc4)cc3S(=O)(=O)O)c(S(=O)(=O)O)c2)cc1`, the Potency entry in test [1], in test [2], in test [3], in [4] and in test [6] was “inactive” throughout. Moreover, in test [9], the Potency is 42.6 µM (active). The call in test [5] was inactive.
As for `CCOC(=O)NCCOc1ccc(Oc2ccccc2)cc1`, the Potency entry in [1], in test [2], in test [9], in test [8] and in test [6] was “inactive” each time. The Potency in test [7] was 27.3 µM (active). For the same compound, in [5], the result was inactive.
With `Cc1c(N)cccc1[N+](=O)[O-]`, the Potency result in [1], in [2], in test [3], in test [7], in test [8] and in test [4] was “inactive” each time. The Potency result in test [6] is “inactive”. Moreover, the result in [5] was inactive.
Take `CN(C)CCN(Cc1ccc(Cl)cc1)c1ccccn1`: the Potency result in test [1], in test [2], in test [9] and in test [3] was “inactive” each time. Also, the fluorescence, % of fluorescein control in test [4] was 0.0171% [at 18.6 µM]. In addition, the fluorescence, % of triamterene in test [5] was 0.037% [at 18.6 µM]. Moreover, the fluorescence, % of fluorescent control in test [6] was -0.0077% [at 18.6 µM].
With `C=C(C)C(=O)OCCO`, the Potency result in test [1], in test [2], in test [3], in test [7], in [8] and in test [4] was “inactive” each time. For the same compound, the Potency entry in test [6] is “inactive”. In addition, the call in test [5] was inactive.
In the case of `CC(CSC(=O)c1ccccc1)C(=O)N1C[C@@H](Sc2ccccc2)C[C@H]1C(=O)O` (stereo partly specified), the Potency result in [1], in [2], in test [9], in test [7], in [8] and in test [6] was “inactive” in each case.
For `Clc1ccc2c(c1)CCc1cccnc1C2=C1CCNCC1`, the Potency result in test [1], in test [2], in [3], in test [8], in test [4] and in test [6] was “inactive” each time. Besides, in [5], the compound was called inactive.
For `CC(C)=CCC/C(C)=C/CC/C(C)=C/CO`, the Potency result in [1], in test [8], in [4] and in [6] was “inactive” each time. For the same compound, in test [2], the Potency was 68.6 µM (active). In addition, the compound was classed as inactive in test [5].
Turning to `O=C(O)C(S)C(S)C(=O)O` (stereo unspecified), the Potency result in test [1], in test [2], in [7], in test [8], in [4] and in [6] was “inactive” each time. Also, the compound was called inactive in test [5].
With `C1CCCNCCC1`, the Potency result in test [1], in [2], in test [9], in test [7], in test [8] and in [4] was “inactive” throughout. In addition, in test [6], the Potency result is “inactive”. The call in test [5] was inactive.
For the compound `COc1cc2c(cc1OC)C(C(C(=O)N(CCc1ccc(OC)c(OC)c1OC)CCc1ccc(OC)c(OC)c1OC)c1ccccc1)=NCC2` (stereo unspecified), the Potency result in [1], in test [2], in [3], in [8], in test [4] and in [6] was “inactive” each time. Besides, in test [5], the compound was called inactive.
In the case of `CN1CCC(N(Cc2cccs2)c2ccccc2)CC1`, the Potency result in test [1], in [2], in [9], in [3], in [4] and in test [6] was “inactive” each time. Further, the outcome in test [5] was inactive.
Turning to `Cc1nn(C)c(Oc2ccccc2)c1/C=N/OCc1ccc(C(=O)OC(C)(C)C)cc1`, the Potency entry in test [1], in test [2], in test [9], in test [8], in test [4] and in [6] was “inactive” in each case. Moreover, the Potency in [7] was 17.2 µM (active). Further, the result in [5] was inactive.
Consider `CCCCCCCCCCCCCCCCCCOS(=O)(=O)O`, for which the Potency result in test [1], in [3], in test [8], in [4] and in test [6] was “inactive” in each case. Besides, the Potency in test [2] was 61.1 µM (active). The result in test [5] was inactive.
As to `Cc1oc(-c2ccccc2)nc1CCOc1cccc2c1ccn2CCC(=O)O`, the Potency entry in test [1], in test [2], in test [3], in test [8], in test [4] and in test [6] was “inactive” throughout. The compound was classed as inactive in test [5].
For `O=C(O)CC(=O)C(=O)O`, the Potency result in test [1], in test [9], in [3], in test [8], in [4] and in [6] was “inactive” each time. The result in test [5] was inactive.
On to `CC(C)(C)OCC1CO1` (stereo unspecified), for which the Potency result in test [1], in test [9], in test [7], in [8], in test [4] and in test [6] was “inactive” in each case. Further, in test [5], the result was inactive.
Take `CN(C)CCCN1c2ccccc2Sc2ccccc21`: the Potency entry in [1], in test [9] and in test [3] was “inactive” in each case. The fluorescence, relative to Rose Bengal in [8] was 0.23% [at 18.6 µM]. In test [5], the fluorescence, % of triamterene was 0.0346% [at 18.6 µM]. The fluorescence, % of fluorescent control in [6] was -0.0069% [at 18.6 µM].
